Measured values from PubChem BioAssay (NCATS).
Results filed as inconclusive are left out. A number with no mark means an inactive call. The source made the active and inactive calls. Calls come from the whole dose curve; as a rule, active = well fitted inhibition curve with a large enough effect; inconclusive = small, poorly fitted or top-dose-only effect; inactive = no such curve, though single readings can be large or run the other way.

experiment: BET inhibitor-based combinations targeting novel dependencies in MECOM-rearranged (r) AML: MV-4-11 cell line (AID 2202233); conditions: MV-4-11 AML viability, CellTiter-Glo luminescence, 48 h; series mostly up to 46 µM; viability, % of control: at the top concentration; note: nearly all actives have a fitted effect of over 45% in size
Excerpt: Ecotropic viral insertion site 1 (EVI1) is located on chromosome 3q26.2 as part of the MECOM (MDS and EVI1 complex) locus. Under normal hematopoiesis, EVI1 is a regulator of hematopoietic stem cell maintenance and self-renewal and EVI1 levels decrease as the cells differentiate. In approximately 5-10% of de novo acute myeloid leukemia (AML) EVI1 is aberrantly expressed, including Chromosomal inv(3)(q21;q26.2) or t(3;3)(q21;q26.2) alterations (MECOM-r) that account for about 50% of AML with EVI1 overexpression 31. AMLs with high levels of EVI1 have a poor prognosis and an overall survival time averaging between 10-14 months. EVI1 overexpression confers resistance in leukemia cells, highlighting the need to develop new targeted therapies for EVI1 overexpressing AMLs. Here, we performed an unbiased chemical drug screening by evaluating the single agent activity of a collection of 2,480 oncology-focused, approved and investigational drugs (NCATS Mechanism Interrogation Plates, MIPE v5.0) against a panel of seven AML cell lines. These included four MECOM-r cell-lines (AML-191, AML-194, UCSD-AML1 and HNT-34) and three non-MECOM-r AMLs (MV4-11, OCI-AML3 and SET-2). Exploiting the mechanistic redundancy built in the library, we identified target-level sensitivities in MECOM-r AML cells and relative activity as compared to other AML subtypes.
A collection of 2480 mechanistically annotated dugs (MIPE v5.0) was used to screen four 3q26.2 rearranged AML cell lines and three non-3q26.2 rearranged AML cell lines. This library purposely exploits redundancy by including multiple inhibitors of key onco-targets, while simultaneously encompassing mechanistic diversity, targeting more than 800 distinct mechanisms of action. Briefly, cells were seeded in 5 uL of growth media using a Multidrop Combi dispenser into 1536 well white polystyrene tissue culture treated plates (Corning) at a density of 500cells/well. For each cell-line, for each of the 2480 drugs in MIPE v5.0 library, an 11-point dose curve was generated via a 1536 pin-tool. Plates were incubated for 48 hr at standard incubator conditions, covered by a stainless steel gasketed lid to prevent evaporation. Cell viability was determined by luminescence based, Cell Titer Glo assay (Promega). In detail, 3 uL of Cell Titer Glo were added to each well and plates were incubated at room temperature for 15 min with a stainless-steel lid in place. Luminescence readings were taken using a Viewlux (PerkinElmer) with a 2 s exposure time per plate. Compound dose-response curves were normalized to DMSO and empty well controls on each plate. Quantitative drug activity data from dose-response curves was determined utilizing area Under the Curve (AUC) and Z-transformed AUC (Z-AUC, a mean-centering transformation applied to each individual cell-line screened).
Potency is the fitted concentration of half-maximal effect.

| Compound | Potency | viability, % of control |
| --- | --- | --- |
| COc1ccc(Cc2nccc3cc(OC)c(OC)cc23)cc1OC | 18.6 µM (active) |  |
| COc1cc(/C=C(\C#N)C(=O)Nc2nnc(C(F)(F)F)s2)ccc1OCc1ccc(C(F)(F)F)cc1C(F)(F)F |  | 109% |
| O=C(NCc1cccc(O)c1)Nc1nc(-c2ccncc2)cs1 | 9.34 µM (active) |  |
| CN1CCN(c2cc(C(=O)Nc3ccc4c(c3)-c3c(c(C(N)=O)nn3-c3ccc(F)cc3)CC4)c(Cl)cn2)CC1 | 7.42 µM (active) |  |
| NNC(=O)c1ccncc1 |  | 114% |
| CC(C)(C)Sc1c(CC(C)(C)C(=O)O)n(Cc2ccc(Cl)cc2)c2ccc(OCc3ccc4ccccc4n3)cc12 | 26.3 µM (active) |  |
| CC(C)(O)CC(=O)NCCn1ccc2ncnc(Nc3ccc(Oc4cccc(C(F)(F)F)c4)c(Cl)c3)c21 | 13.2 µM (active) |  |
| O=[N+]([O-])c1cn2c(n1)OC[C@@H](OCc1ccc(OC(F)(F)F)cc1)C2 |  | 96.2% |
| C[C@@H](N)c1ccc(C(=O)Nc2ccnc3[nH]ccc23)cc1 | 3.72 µM (active) |  |
| O=NN(CCCl)C(=O)NC1CCCCC1 |  | 123% |
| Cc1cc2cc3c(C)cc(=O)oc3c(C)c2o1 |  | 130% |
| CC[C@H](CC#N)OC(=O)N[C@@H](C)c1cccc(NC(=O)Nc2ccc(-c3cnco3)c(OC)c2)c1 | 0.235 µM (active) |  |
| CN1CCC(CNc2ccc3ncc(-c4cccc(OC(F)(F)F)c4)n3n2)CC1 | 0.166 µM (active) |  |
| Cc1ccc(NC(=O)Nc2cc(C(F)(F)F)ccc2F)cc1Nc1ccc2c(c1)NC(=O)/C2=C\c1ccc[nH]1 | 16.6 µM (active) |  |
| Cc1c(CN2CCN(S(C)(=O)=O)CC2)sc2c(N3CCOCC3)nc(-c3cnc(N)nc3)nc12 | 1.32 µM (active) |  |
| CC(C)(C)OC(=O)CN(Cc1ccc(Cl)cc1)Cc1ccc([N+](=O)[O-])s1 | 18.6 µM (active) |  |
| O=C(CCN1CCN(C(=O)OCc2cc(Cl)cc(Cl)c2)CC1)c1ccc2[nH]c(=O)oc2c1 | 26.3 µM (active) |  |
| NC(=O)c1ncn([C@@H]2O[C@H](CO)[C@@H](O)[C@H]2O)c1N |  | 138% |
| Cc1ccc(Nc2cc(-c3cccc(N4C(=O)c5ccccc5C4=O)c3)ncn2)cc1NS(C)(=O)=O | 10.5 µM (active) |  |
| NCCc1ccc(O)c(O)c1 | 18.6 µM (active) |  |

| Compound | Potency | viability, % of control |
| --- | --- | --- |
| O=C(O)c1cn(-c2ccc(F)cc2)c2cc(N3CCNCC3)c(F)cc2c1=O |  | 100% |
| O=C(O)CCNC(=O)c1ccc(N=Nc2ccc(O)c(C(=O)O)c2)cc1 |  | 125% |
| CC1(O)CC(c2nc(-c3ccc4ccc(-c5ccccc5)nc4c3)c3c(N)nccn23)C1 (stereo not given) |  | 49.5% |
| CCn1c(C(=O)N(C2CC2)C2CC2)cc2c3c(ncn3C)c(Nc3cc(C)n(C)n3)nc21 | 2.63 µM (active) |  |
| CCc1ccc(C(=O)Nc2cc(CN3CCN(C)CC3)cc(C(F)(F)F)c2)cc1C#Cc1cnc2ccnn2c1 | 7.42 µM (active) |  |
| COc1cc(C)c(Sc2cnc(NC(=O)c3ccc(CNC(C)C(C)C)cc3)s2)cc1C(=O)N1CCN(C(C)=O)CC1 (stereo not given) | 7.42 µM (active) |  |
| CCN(CCCOc1ccc2c(Nc3cc(CC(=O)Nc4cccc(F)c4)[nH]n3)ncnc2c1)CCOP(=O)(O)O | 0.372 µM (active) |  |
| CN(C)CCN1C(=O)c2cccc3cc(N)cc(c23)C1=O | 3.72 µM (active) |  |
| CC(Cc1ccc(O)c(O)c1)(NN)C(=O)O (stereo not given) |  | 59.3% |
| CC(C)C[C@H](NC(=O)CNC(=O)c1cc(Cl)ccc1Cl)B(O)O | 0.148 µM (active) |  |
| CCN(CC)CCOc1ccc(Nc2ncc3cc(-c4c(Cl)cccc4Cl)c(=O)n(C)c3n2)cc1 | 0.59 µM (active) |  |
| CC(C)Cc1ccc(C(C)C(=O)O)cc1 (stereo not given) |  | 129% |
| CCOC(=O)[C@H](CCc1ccccc1)N[C@H]1CS[C@H](c2cccs2)CN(CC(=O)O)C1=O | 20.9 µM (active) |  |
| CC(=O)SCC(Cc1ccccc1)C(=O)NCC(=O)OCc1ccccc1 (stereo not given) |  | 96% |
| COc1cc(N2CCN(C)CC2)ccc1Nc1nccc(-c2cn(C)c3cnccc23)n1 | 0.372 µM (active) |  |
| CC[C@@H]1C(=O)N(C)c2cnc(Nc3ccc(C(=O)NC4CCC(N5CCN(CC6CC6)CC5)CC4)cc3OC)nc2N1C(C)C (stereo not given in full) | 0.118 µM (active) |  |
| CCOc1cc2ncc(C#N)c(Nc3ccc(F)c(Cl)c3)c2cc1NC(=O)/C=C/CN(C)C | 0.934 µM (active) |  |
| CCCCc1oc2ccccc2c1C(=O)c1cc(I)c(OCCN(CC)CC)c(I)c1 | 18.6 µM (active) |  |
| Cc1[nH]c(=O)c(C#N)cc1-c1ccc2nccn2c1 |  | 127% |
| Cc1ccc(CN2CCNCC2)cc1NC(=O)CNc1ccc(F)c(F)c1 |  | 102% |
